From ChEMBL document CHEMBL1961873, “Compounds: GSK PKIS; Assays: Nanosyn kinase panel” (2012)
Values joined by “and” are separate entries in the source; they are usually repeats but may differ in a detail not shown here. Identical values can stand only once.

Assays:
[1] = target: Calcium/calmodulin-dependent protein kinase type II subunit alpha (Homo sapiens) (UniProt Q9UQM7); conditions: at 1 µM;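 note: reported value is a mean percent inhibition of CAMK2A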
[2] = target: Calcium/calmodulin-dependent protein kinase type II subunit delta (Homo sapiens) (UniProt Q13557); conditions: at 0.1 µM
[3] = target: Calcium/calmodulin-dependent protein kinase type II subunit delta (Homo sapiens) (UniProt Q13557); conditions: at 1 µM
[4] = target: T1, Calcium/calmodulin-dependent protein kinase type IV (Homo sapiens) (UniProt Q16566); conditions: at 0.1 µM
T1 sequence (whole entry): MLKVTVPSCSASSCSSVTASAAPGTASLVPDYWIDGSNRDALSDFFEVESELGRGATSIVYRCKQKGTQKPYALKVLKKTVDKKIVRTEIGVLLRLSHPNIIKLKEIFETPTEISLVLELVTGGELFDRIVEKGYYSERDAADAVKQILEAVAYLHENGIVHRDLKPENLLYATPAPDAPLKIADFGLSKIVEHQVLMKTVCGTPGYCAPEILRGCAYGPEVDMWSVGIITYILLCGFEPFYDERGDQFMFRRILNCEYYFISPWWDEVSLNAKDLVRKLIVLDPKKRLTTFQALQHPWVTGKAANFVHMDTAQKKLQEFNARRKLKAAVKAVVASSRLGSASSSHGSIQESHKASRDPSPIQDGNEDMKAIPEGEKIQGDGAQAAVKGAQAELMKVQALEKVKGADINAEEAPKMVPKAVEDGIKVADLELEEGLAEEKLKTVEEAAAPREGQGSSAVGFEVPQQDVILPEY

[5] = target: T1, Calcium/calmodulin-dependent protein kinase type IV (Homo sapiens); conditions: at 1 µM
[6] = target: T2, Serine/threonine-protein kinase Chk1 (Homo sapiens) (UniProt O14757); conditions: at 0.1 µM
T2 sequence (whole entry): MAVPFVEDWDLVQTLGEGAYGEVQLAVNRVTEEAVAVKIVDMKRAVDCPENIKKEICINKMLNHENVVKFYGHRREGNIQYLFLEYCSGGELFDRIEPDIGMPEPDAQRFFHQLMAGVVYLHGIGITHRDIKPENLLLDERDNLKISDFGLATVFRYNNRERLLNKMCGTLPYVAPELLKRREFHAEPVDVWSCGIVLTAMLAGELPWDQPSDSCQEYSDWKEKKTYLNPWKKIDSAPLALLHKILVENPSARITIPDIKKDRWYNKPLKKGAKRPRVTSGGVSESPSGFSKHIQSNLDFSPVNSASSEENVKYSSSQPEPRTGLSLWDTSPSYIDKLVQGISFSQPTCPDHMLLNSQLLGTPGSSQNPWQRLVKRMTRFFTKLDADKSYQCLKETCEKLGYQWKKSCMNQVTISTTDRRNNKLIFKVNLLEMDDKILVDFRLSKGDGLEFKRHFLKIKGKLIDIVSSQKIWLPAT

[7] = target: T2, Serine/threonine-protein kinase Chk1 (Homo sapiens); conditions: at 1 µM
[8] = target: Serine/threonine-protein kinase Chk2 (Homo sapiens) (UniProt O96017); conditions: at 0.1 µM
Chain of Serine/threonine-protein kinase Chk2 (Homo sapiens) (O96017 whole entry): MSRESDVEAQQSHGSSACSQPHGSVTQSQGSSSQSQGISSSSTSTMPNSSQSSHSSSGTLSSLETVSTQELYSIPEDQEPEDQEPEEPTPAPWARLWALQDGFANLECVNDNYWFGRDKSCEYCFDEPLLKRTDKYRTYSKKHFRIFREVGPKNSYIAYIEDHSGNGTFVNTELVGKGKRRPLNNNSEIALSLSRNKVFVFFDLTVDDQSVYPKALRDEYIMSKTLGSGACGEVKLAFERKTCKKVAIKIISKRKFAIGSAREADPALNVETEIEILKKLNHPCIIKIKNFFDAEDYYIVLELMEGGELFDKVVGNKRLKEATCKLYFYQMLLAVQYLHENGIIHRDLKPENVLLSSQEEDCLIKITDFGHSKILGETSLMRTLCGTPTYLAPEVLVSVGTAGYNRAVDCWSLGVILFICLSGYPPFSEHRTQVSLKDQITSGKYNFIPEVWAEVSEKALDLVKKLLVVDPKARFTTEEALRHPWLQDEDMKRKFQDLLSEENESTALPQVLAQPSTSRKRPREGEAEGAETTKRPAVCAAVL

[9] = target: Serine/threonine-protein kinase Chk2 (Homo sapiens) (UniProt O96017); conditions: at 1 µM
[10] = target: Death-associated protein kinase 1 (Homo sapiens) (UniProt P53355); conditions: at 0.1 µM
Chain of Death-associated protein kinase 1 (Homo sapiens) (P53355 whole entry, looked up): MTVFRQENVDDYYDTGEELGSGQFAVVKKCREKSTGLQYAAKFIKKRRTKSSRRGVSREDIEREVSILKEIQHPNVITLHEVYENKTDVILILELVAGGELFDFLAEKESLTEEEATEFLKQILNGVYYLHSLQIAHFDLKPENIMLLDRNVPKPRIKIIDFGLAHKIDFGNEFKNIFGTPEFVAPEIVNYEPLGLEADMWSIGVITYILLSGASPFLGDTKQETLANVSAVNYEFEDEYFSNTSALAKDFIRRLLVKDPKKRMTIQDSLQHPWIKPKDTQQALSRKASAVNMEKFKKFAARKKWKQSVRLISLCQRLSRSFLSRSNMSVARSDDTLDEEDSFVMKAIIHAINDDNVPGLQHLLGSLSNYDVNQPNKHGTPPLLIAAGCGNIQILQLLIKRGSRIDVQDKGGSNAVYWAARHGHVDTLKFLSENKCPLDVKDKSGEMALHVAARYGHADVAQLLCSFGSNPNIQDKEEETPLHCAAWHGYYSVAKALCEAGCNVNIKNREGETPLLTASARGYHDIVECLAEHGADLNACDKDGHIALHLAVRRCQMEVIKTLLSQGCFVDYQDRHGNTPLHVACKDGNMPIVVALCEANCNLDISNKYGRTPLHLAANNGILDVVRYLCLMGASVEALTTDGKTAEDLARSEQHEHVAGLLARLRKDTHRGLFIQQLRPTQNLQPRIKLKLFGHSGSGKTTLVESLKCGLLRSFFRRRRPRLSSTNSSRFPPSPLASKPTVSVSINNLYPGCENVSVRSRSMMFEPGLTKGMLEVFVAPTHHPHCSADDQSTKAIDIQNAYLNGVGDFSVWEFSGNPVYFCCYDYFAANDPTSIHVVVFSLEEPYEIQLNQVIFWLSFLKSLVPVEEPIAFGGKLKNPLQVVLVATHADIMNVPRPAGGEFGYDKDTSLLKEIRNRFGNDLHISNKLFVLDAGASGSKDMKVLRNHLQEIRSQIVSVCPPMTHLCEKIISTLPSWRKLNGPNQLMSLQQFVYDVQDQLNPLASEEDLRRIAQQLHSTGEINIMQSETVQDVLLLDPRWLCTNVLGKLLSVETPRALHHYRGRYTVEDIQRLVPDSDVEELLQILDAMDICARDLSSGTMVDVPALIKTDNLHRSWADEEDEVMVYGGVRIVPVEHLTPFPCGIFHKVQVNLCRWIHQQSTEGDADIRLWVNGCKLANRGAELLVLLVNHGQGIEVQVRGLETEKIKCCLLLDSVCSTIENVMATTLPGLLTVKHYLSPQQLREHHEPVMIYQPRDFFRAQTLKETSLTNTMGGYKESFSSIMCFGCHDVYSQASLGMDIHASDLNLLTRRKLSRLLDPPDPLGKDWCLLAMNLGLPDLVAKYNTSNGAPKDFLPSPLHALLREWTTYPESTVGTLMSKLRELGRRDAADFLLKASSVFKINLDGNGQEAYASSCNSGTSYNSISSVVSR

[11] = target: Death-associated protein kinase 1 (Homo sapiens) (UniProt P53355); conditions: at 1 µM
[12] = target: T3, Serine/threonine-protein kinase DCLK2 (Homo sapiens) (UniProt Q8N568); conditions: at 0.1 µM
T3 sequence (whole entry): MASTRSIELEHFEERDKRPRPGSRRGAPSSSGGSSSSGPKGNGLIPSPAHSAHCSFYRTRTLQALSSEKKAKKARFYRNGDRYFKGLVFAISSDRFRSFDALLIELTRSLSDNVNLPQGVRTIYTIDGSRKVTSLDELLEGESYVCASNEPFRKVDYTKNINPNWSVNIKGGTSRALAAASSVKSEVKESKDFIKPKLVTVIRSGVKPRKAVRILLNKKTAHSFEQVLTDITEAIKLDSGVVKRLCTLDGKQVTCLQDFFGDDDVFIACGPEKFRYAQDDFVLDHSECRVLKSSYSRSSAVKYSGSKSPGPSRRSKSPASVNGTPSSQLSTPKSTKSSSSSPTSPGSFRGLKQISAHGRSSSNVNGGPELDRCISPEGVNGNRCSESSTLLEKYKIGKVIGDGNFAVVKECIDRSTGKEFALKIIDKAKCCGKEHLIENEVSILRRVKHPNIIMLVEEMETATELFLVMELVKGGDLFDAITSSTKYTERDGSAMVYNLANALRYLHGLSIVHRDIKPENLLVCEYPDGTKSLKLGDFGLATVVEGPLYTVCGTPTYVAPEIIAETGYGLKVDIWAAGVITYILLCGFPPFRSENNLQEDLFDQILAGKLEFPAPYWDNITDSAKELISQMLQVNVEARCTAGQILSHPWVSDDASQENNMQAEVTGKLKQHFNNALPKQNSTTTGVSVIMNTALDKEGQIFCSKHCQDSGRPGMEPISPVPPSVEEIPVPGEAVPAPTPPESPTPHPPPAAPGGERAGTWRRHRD

[13] = target: T3, Serine/threonine-protein kinase DCLK2 (Homo sapiens); conditions: at 1 µM
[14] = target: MAP kinase-activated protein kinase 2 (Homo sapiens) (UniProt P49137); conditions: at 0.1 µM
Chain of MAP kinase-activated protein kinase 2 (Homo sapiens) (P49137 whole entry, looked up): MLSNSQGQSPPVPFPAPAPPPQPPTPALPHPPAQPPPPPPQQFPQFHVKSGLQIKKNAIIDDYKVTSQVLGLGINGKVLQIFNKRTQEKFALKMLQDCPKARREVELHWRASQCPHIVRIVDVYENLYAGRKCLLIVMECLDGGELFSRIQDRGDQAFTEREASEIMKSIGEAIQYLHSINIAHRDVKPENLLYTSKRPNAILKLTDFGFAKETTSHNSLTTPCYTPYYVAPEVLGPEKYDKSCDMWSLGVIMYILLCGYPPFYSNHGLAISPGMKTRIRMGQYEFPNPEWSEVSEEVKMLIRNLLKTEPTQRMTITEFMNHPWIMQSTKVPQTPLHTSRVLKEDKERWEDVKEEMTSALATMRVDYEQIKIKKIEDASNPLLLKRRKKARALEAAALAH

[15] = target: MAP kinase-activated protein kinase 2 (Homo sapiens) (UniProt P49137); conditions: at 1 µM
[16] = target: MAP kinase-activated protein kinase 3 (Homo sapiens) (UniProt Q16644); conditions: at 0.1 µM
Chain of MAP kinase-activated protein kinase 3 (Homo sapiens) (Q16644 whole entry, looked up): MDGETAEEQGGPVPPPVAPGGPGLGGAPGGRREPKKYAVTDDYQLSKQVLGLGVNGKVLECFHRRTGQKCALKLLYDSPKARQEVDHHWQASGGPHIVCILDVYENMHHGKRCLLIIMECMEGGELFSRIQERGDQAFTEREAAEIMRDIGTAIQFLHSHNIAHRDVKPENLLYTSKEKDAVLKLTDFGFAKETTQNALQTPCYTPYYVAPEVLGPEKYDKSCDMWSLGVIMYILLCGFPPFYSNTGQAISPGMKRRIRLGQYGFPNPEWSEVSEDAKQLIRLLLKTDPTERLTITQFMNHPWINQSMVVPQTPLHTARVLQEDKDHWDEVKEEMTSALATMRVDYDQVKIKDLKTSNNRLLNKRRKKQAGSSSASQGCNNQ

[17] = target: MAP kinase-activated protein kinase 3 (Homo sapiens) (UniProt Q16644); conditions: at 1 µM
[18] = target: Serine/threonine-protein kinase MARK1 (Homo sapiens) (UniProt Q9P0L2); conditions: at 0.1 µM
Chain of Serine/threonine-protein kinase MARK1 (Homo sapiens) (Q9P0L2 whole entry, looked up): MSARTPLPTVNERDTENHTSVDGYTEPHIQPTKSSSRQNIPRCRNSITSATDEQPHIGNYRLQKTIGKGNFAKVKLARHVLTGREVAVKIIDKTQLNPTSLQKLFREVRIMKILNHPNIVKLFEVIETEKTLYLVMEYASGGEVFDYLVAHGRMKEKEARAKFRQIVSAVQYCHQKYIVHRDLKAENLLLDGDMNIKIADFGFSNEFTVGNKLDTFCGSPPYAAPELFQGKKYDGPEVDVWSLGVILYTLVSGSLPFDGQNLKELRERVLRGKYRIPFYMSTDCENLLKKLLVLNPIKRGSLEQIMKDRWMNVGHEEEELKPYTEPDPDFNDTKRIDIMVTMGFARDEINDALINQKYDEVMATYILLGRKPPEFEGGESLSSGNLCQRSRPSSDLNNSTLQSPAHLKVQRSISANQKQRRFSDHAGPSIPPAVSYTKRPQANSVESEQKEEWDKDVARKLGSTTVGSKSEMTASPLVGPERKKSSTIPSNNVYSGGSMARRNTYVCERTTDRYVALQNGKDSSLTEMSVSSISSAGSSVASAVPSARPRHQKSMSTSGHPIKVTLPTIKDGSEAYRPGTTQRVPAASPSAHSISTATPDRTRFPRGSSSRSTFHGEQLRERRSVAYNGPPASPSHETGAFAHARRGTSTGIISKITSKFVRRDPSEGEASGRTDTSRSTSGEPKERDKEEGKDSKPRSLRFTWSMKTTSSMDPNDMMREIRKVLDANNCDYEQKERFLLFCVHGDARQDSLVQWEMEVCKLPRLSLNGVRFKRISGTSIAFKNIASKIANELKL

[19] = target: Serine/threonine-protein kinase MARK1 (Homo sapiens) (UniProt Q9P0L2); conditions: at 1 µM
[20] = target: MAP/microtubule affinity-regulating kinase 3 (Homo sapiens) (UniProt P27448); conditions: at 0.1 µM;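 note: mean percent inhibition of MARK3 kinase activity, measured within the GSK PKIS screening panel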
Chain of MAP/microtubule affinity-regulating kinase 3 (Homo sapiens) (P27448 whole entry, looked up): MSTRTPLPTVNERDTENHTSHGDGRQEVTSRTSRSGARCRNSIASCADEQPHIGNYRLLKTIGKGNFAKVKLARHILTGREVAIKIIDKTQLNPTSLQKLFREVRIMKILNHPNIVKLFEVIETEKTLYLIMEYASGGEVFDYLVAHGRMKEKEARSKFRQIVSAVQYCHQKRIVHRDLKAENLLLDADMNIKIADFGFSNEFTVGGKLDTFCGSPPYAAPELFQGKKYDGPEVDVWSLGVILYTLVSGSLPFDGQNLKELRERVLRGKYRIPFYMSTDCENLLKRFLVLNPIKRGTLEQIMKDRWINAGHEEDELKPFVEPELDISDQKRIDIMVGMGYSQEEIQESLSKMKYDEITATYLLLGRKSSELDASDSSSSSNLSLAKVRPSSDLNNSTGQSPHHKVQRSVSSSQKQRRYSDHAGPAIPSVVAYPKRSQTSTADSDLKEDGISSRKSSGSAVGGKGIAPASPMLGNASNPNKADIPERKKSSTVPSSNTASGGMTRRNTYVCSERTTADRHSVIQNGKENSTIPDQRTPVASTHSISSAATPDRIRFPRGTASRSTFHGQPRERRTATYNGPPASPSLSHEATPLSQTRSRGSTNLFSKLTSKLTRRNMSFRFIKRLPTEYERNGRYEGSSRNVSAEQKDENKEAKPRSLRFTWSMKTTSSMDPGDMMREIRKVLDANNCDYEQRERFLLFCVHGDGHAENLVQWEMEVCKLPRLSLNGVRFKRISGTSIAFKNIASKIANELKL

Chain of Calcium/calmodulin-dependent protein kinase type II subunit alpha (Homo sapiens) (Q9UQM7 whole entry): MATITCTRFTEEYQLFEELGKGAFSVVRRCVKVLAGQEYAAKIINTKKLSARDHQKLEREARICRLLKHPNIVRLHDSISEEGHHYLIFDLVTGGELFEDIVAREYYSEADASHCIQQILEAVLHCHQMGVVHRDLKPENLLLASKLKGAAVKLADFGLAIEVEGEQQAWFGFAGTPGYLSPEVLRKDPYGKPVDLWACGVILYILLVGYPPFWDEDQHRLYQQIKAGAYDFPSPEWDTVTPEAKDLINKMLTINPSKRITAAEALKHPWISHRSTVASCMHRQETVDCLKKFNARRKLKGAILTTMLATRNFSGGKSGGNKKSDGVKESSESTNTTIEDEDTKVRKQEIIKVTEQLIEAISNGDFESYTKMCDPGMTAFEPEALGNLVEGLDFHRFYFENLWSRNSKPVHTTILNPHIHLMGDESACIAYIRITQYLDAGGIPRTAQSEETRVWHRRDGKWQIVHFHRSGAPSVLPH

SMILES	inhibition [1]	inhibition [2]	inhibition [3]	inhibition [4]	inhibition [5]	inhibition [6]	inhibition [7]	inhibition [8]	inhibition [9]	inhibition [10]	inhibition [11]	inhibition [12]	inhibition [13]	inhibition [14]	inhibition [15]	inhibition [16]	inhibition [17]	inhibition [18]	inhibition [19]	inhibition [20]
COc1cccc(-n2ncc3c(N/N=C/c4ccc(C(=O)NCCN(C)C)cc4)ncnc32)c1	10.4%	8.19%	36.1%	0.48%	1.87%	2.47%	5.69%	0.95%	3.14%	3.46%	4.78%	1.42%	0.78%	0.79%	1.08%	1.89%	4.06%	4.25%	16.7%	4.78%
CN(c1ccc(NC(=O)NCCN2CCOCC2)cc1)c1ccnc(Nc2ccc(CS(C)(=O)=O)cc2)n1	1.11%	1.06%	3.97%	-3.18%	-5.39%	4.02%	3.14%	2.01%	6.85%	4.05%	4.97%	0.85%	0.61%	1.97%	2.7%	2.92%	3.83%	2.9%	7.21%	2.81%
CN1CCN(Cc2ccc(-c3cc4ncnc(Nc5ccc(OCc6cccc(F)c6)c(Cl)c5)c4s3)o2)CC1	5.07% and 4.38%	1.16% and 3.96%	3.36% and 5.38%	-0.07% and -1.54%	2.1% and 1.05%	8.64% and 3.56%	7.78% and 8.12%	9.39% and 5.57%	28.6% and 26.4%	9.3% and 6.62%	8.26% and 8.39%	-1.96% and 1.28%	-0.55% and 0.13%	3.34% and 2.08%	3.32% and 2.11%	10.6% and 4.26%	13% and 4.01%	2.62% and 3.44%	6.17% and 6%	1.67% and 1.64%
Cc1ccc(-c2cc3c(NC(=O)C4CC4)ncnc3o2)cc1	4.25%	3.37%	3.7%	-0.74%	30.3%	-0.37%	3.47%	2.56%	5.07%	3.63%	4.66%	1.46%	0.28%	1.78%	1.3%	2.67%	2.29%	5.62%	5.21%	3.78%
OCCCNc1nccc(-c2c(-c3ccc(F)cc3)nn3cc(C(F)(F)F)ccc23)n1	3.74%	2.44%	6.94%	0.82%	1.44%	-0.5%	-1.18%	2.3%	2.83%	-0.68%	1.04%	0.89%	2.29%	0.94%	0.71%	30.2%	36.3%	0.69%	3.09%	0.94%
COC(=O)Nc1nc2cc(Oc3ccc(NC(=O)Nc4ccccc4)cc3)ccc2[nH]1	1.94%	1.6%	1.54%	-1.32%	-2.54%	-0.71%	3.92%	1.94%	3.46%	3.21%	3.19%	-1.72%	5.13%	1.49%	1.44%	1.74%	2.32%	2.28%	4.31%	1.57%
CNC(=O)c1ncccc1Nc1nc(Nc2cc3c(cc2OC)CCCN3C(=O)CN(C)C)nc2[nH]ccc12	5.55%	4.46%	8.21%	0.87%	5.93%	3.13%	4.54%	3.89%	11.9%	4.3%	7.57%	1.66%	3.04%	2.23%	1.51%	3.6%	2.72%	4.87%	6.32%	5.9%
O=C(O[C@H]1CN[C@H](C#Cc2cc3ncnc(Nc4ccc(OCc5cccc(F)c5)c(Cl)c4)c3s2)C1)N1CCOCC1	3.21%	3.54%	2.65%	-1.14%	-3.95%	-1.89%	-1.17%	-1.01%	2.28%	-1.79%	-0.32%	0.93%	0.57%	-0.11%	0.31%	-0.64%	-0.5%	6.71%	5.07%	1.14%
NC(=O)c1ccc2c(-c3ccnc(NCCCO)n3)c(-c3ccc(F)cc3)nn2c1	3.63%	4.46%	3.95%	0.65%	0.03%	8.23%	7.94%	10.1%	10.6%	11.7%	15.1%	1.81%	1.24%	5.03%	5.02%	39.7%	43.4%	4.33%	4.69%	4.33%
Cn1c(-c2nonc2N)nc2cnccc21	1.59%	2.9%	4.76%	2.54%	2.02%	1.55%	2.48%	2.16%	3.21%	2.36%	2.42%	0%	5.3%	1.66%	1.06%	3.29%	2.75%	3.2%	7.22%	0.25%
CN1CCC(C(=O)Nc2n[nH]c3nc(-c4ccc(O)cc4)c(Br)cc23)CC1	5.88% and 4.76%	3.23% and 2.76%	12.3% and 11.1%	-1.13% and 0.82%	-1.76% and 1.46%	0.73% and 0.68%	5.31% and 2.46%	3.5% and 1.61%	5.98% and 3.76%	2.41% and 2.49%	2.5% and 1.28%	-1.57% and -0.96%	5.44% and 10.2%	1.56% and -0.15%	1.12%	2.88% and 0.82%	2.79% and 1.9%	3.54% and -0.23%	8.58% and 1.5%	-0.22% and -0.59%
CCS(=O)(=O)c1ccc(OC)c(Nc2ncc(-c3cccc(F)c3)o2)c1	5.43%	4.73%	10.6%	-0.92%	1.07%	3.94%	12.9%	2.75%	4.65%	7.21%	7%	1.71%	1.48%	2.52%	3.2%	7.02%	7.04%	1.75%	4.44%	3.77%
CCN1CCC(C(=O)Nc2n[nH]c3nnc(-c4cccc(F)c4F)cc23)CC1	-1.33%	-0.8%	-0.61%	0.3%	-1.03%	-2.25%	0.59%	-0.57%	0.65%	-0.72%	-1.64%	-0.76%	-0.98%	-0.95%	-0.88%	-0.17%	-1.03%	0.92%	2.69%	-0.37%
Nc1ncnc2occ(-c3ccc(NC(=O)Nc4cc(C(F)(F)F)ccc4F)cc3)c12	3.84% and -2.75%	3.01% and -3.72%	4.94% and 0.29%	0.92% and -1.47%	6.17% and 0.48%	3.39% and 0.89%	3.36% and 1.22%	0.48% and -3.48%	2.69% and -1.74%	3.18% and 0.64%	4.75% and 1.06%	3.65% and -1.65%	-4.63%	1.16% and -1.74%	1.1% and -1.65%	3.46% and -1.38%	13.9% and 7.55%	1.91% and -0.63%	3.01% and -0.26%	1.57% and -1.4%
